# Measurements: PubChem BioAssay (Tox21)
# Unmarked numbers belong to inactive results. Where a call stands in place of a potency, no number is given. Active and inactive are the calls of the source. Unless noted, calls follow the shape of the dose curve; as a rule, active = well fitted curve in the direction sought with a large enough effect in the repeat runs; inconclusive = weak or mixed curves; inactive = no such curve, though single readings can be large; an effect the other way counts as inactive or inconclusive.
# Key:
# [1] = qHTS assay for small molecules that induce genotoxicity in human embryonic kidney cells expressing luciferase-tagged ATAD5 (AID 651632); also: nearly all actives have a fitted effect of over 15% in size
# Summary of the method: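 Test compounds were delivered by pin tool onto HEK293T reporter cells (2,000/well) expressing ATAD5 fused to luciferase. After 16 hr at 37C, 5% CO2, Amplite was added for 30 min at room temperature and luminescence was measured.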
# [2] = qHTS assay for small molecule agonists of the p53 signaling pathway - cell viability (AID 651633; calls by dose curve; also: nearly all actives have a fitted effect of over 30% in size; also: potency is read from the fitted curve at half-maximal effect)
# Summary of the method: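 Viability counter-read: CellTiter-Glo luminescence (30 min, room temperature) in the same p53RE-bla plates. These plates had been exposed to compounds for 16 h at 37 C.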
# [3] = qHTS assay for small molecules that induce genotoxicity in human embryonic kidney cells expressing luciferase-tagged ATAD5 - cell viability (AID 651634; calls by dose curve; also: nearly all actives have a fitted effect of over 25% in size)
# Summary of the method: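 Quantitative high-throughput format. HEK293T cells expressing ATAD5 fused to luciferase were plated at 2,000 cells/well and treated 15.5 hr with compound versus DMSO. Viability was determined by fluorescent live-cell protease substrate, 30 min at 37C.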
# [4] = qHTS assay for small molecule disruptors of the mitochondrial membrane potential - cell viability (AID 720634; calls by dose curve;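 also: human HepG2 liver cancer cells; series mostly up to about 83 µM; nearly all actives have a fitted effect of over 20% in size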)
# Summary of the method: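 Same-well counter-screen: following the MMP dye addition, CellTiter-Glo was added to 1 hr compound-treated HepG2 cells and luminescence read after 30 min at room temperature.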
# [5] = qHTS assay for small molecule disruptors of the mitochondrial membrane potential (AID 720635); also: potency is read from the fitted curve at half-maximal effect
# Summary of the method: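 Mitochondrial membrane potential tracked with Mito-MPS dye, red aggregates (ex 540/em 590 nm) against green monomers (ex 490/em 535 nm). Compound treatment 1 hr at 37C, dye 30 min in HepG2.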
# [6] = qHTS assay to test for compound auto fluorescence at 590 nm (red) in HepG2 cells (AID 720674)
# Summary of the method: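 Red autofluorescence (Ex/Em 540/590 nm, Rose Bengal sodium equivalents) was measured in HepG2 cells, 2,000 per well in MEM plus 10% FBS, plated overnight at 37 C. Readings were taken 1 hr after adding 23 nL compound or DMSO, at 37 C and 5% CO2.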
# [7] = qHTS assay to test for compound auto fluorescence at 535 nm (green) in HepG2 cells (AID 720675)
# [8] = qHTS assay to test for compound auto fluorescence at 460 nm (blue) in HEK293 cells (AID 720678)
# Summary of the method: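 Cells were seeded and left to adhere for 4-5 hr at 37C. Compounds were then pin-transferred. After an overnight incubation at 37C under 5% CO2, intrinsic fluorescence at 405/460 nm was measured and referenced to triamterene.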
# [9] = qHTS assay to test for compound auto fluorescence at 590 nm (red) in HEK293 cells (AID 720679)
# Summary of the method: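 Each well held 2,000 HEK293 cells in medium containing 10% dialyzed FBS. Following 4-5 hr attachment at 37C, 23 nL test compound or DMSO was added; plates sat overnight, and red fluorescence (540/590nm) was recorded.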
# [10] = qHTS assay to test for compound auto fluorescence at 535 nm (green) in HEK293 cells (AID 720680)
# [11] = qHTS assay to test for compound auto fluorescence at 460 nm (blue) in HEK293 cell free culture (AID 720681)
# Summary of the method: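 Blue fluorescence (Ex 405/Em 460 nm, triamterene-equivalent) was read immediately after pin transfer of compound or DMSO into medium (DMEM, 10% FBS) without cells.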
# [12] = qHTS assay to test for compound auto fluorescence at 535 nm (green) in HEK293 cell free culture (AID 720682)
# Summary of the method: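 Fluorescein serves as the green reference fluorophore; each compound's intrinsic emission at 535 nm (excitation 485 nm) is reported as an equivalent amount of that dye, measured in serum-containing DMEM without cells.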
# [13] = qHTS assay to test for compound auto fluorescence at 590 nm (red) in HEK293 cell free culture (AID 720683)
# Summary of the method: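 Red-channel autofluorescence of compounds in culture medium (DMEM, 10% FBS), no cells, measured at 540/590 nm. Rose Bengal sodium is the reference fluorophore for equivalence.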
# [14] = qHTS assay to test for compound auto fluorescence at 590 nm (red) in HepG2 cell free culture (AID 720684)
# Summary of the method: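 Cell-free; medium MEM + 10% FBS; compound or DMSO added by pintool; read Ex 540/Em 590 nm; Rose Bengal sodium as red reference fluorophore.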
# [15] = qHTS assay to test for compound auto fluorescence at 460 nm (blue) in HepG2 cell free culture (AID 720685)
# Summary of the method: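 Cell-free plates of MEM plus 10% FBS received 23 nL compound or DMSO vehicle; blue-channel (405/460 nm) intensity scored against triamterene as reference fluorophore.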
# [16] = qHTS assay to test for compound auto fluorescence at 535 nm (green) in HepG2 cell free culture (AID 720686)
# [17] = qHTS assay to test for compound auto fluorescence at 460 nm (blue) in HepG2 cells (AID 720687)
# Summary of the method: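 Blue-channel autofluorescence (Ex/Em 405/460 nm, triamterene-equivalent) was measured after 1 hr compound exposure at 37 C, 5% CO2. Cells were HepG2, plated overnight at 37 C in MEM plus 10% FBS.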
# [18] = qHTS assay to identify small molecule antagonists of the glucocorticoid receptor (GR) signaling pathway - cell viability counter screen (AID 720693); also: nearly all actives have a fitted effect of over 55% in size; also: potency is read from the fitted curve at half-maximal effect
# [19] = qHTS assay for identifying genotoxic compounds that show differential cytotoxicity against isogenic chicken DT40 cell lines with known DNA damage response pathways - wild type cell line (AID 743012); also: potency is read from the fitted curve at half-maximal effect; nearly all actives have a fitted effect of over 60% in size
# Summary of the method: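 300 wt DT40 cells/well; cpd (DMSO) pintool-transferred after ~0.5 h at 37 C/5% CO2; 40 h incubation; CellTiter-Glo added, 30 min RT; luminescence read.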
# [20] = qHTS assay for identifying genotoxic compounds that show differential cytotoxicity against isogenic chicken DT40 cell lines with known DNA damage response pathways - Rev3 mutant cell line (AID 743014); also: potency is read from the fitted curve at half-maximal effect; nearly all actives have a fitted effect of over 55% in size
# [21] = qHTS assay for identifying genotoxic compounds that show differential cytotoxicity against isogenic chicken DT40 cell lines with known DNA damage response pathways - Rad54/Ku70 mutant cell line (AID 743015); also: potency is read from the fitted curve at half-maximal effect; nearly all actives have a fitted effect of over 60% in size
# [22] = qHTS assay to identify small molecule antagonists of the androgen receptor (AR) signaling pathway - cell viability counter screen (AID 743033; also: nearly all actives have a fitted effect of over 45% in size)
# [23] = qHTS assay to identify small molecule antagonists of the androgen receptor (AR) signaling pathway using the MDA cell line - cell viability counter screen (AID 743041; also: nearly all actives have a fitted effect of over 45% in size)
# Summary of the method: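 Viability read by CellTiter-Fluor fluorescence in the same wells as the antagonist screen, added after 15.5 h of a 16 h, 37C exposure. Human breast carcinoma MDA-kb2 AR-luc cells, compounds co-dosed with agonist R1881.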
# [24] = qHTS assay to identify small molecule antagonists of the thyroid receptor (TR) signaling pathway - cell viability counter screen (AID 743064); also: potency is read from the fitted curve at half-maximal effect; nearly all actives have a fitted effect of over 50% in size
# Summary of the method: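 Fluorescence from CellTiter-Fluor, added after 23.5 h exposure at 37 °C, reported viability of GH3.TRE-Luc cells co-treated with compound and 1 nM T3. Measured in the same wells as the luciferase TR readout.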
# [25] = qHTS assay to identify small molecule antagonists of the thyroid receptor (TR) signaling pathway (AID 743065); also: potency is read from the fitted curve at half-maximal effect; nearly all actives have a fitted effect of over 55% in size
# Summary of the method: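 Antagonism measured as loss of luciferase signal in GH3 cells stably carrying a TRE-luciferase reporter, co-treated with compound and T3 (1 nM final) for 23.5 h at 37 C. Viability was read in the same well by CellTiter-Fluor.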
# [26] = qHTS assay to identify small molecule antagonists of the estrogen receptor alpha (ER-alpha) signaling pathway - cell viability counter screen (AID 743074; calls by dose curve;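 also: HEK293 cells carrying ER-alpha-UAS-bla reporter stimulated with 17beta-estradiol; nearly all actives have a fitted effect of over 45% in size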; also: potency is read from the fitted curve at half-maximal effect)
# [27] = biological target: Estrogen receptor (Homo sapiens) (UniProt P03372); assay: qHTS assay to identify small molecule agonists of the estrogen receptor alpha (ER-alpha) signaling pathway (AID 743075; calls by dose curve;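 also: HEK293 GripTite cells with ER-alpha and UAS-driven beta-lactamase reporter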; also: potency is read from the fitted curve at half-maximal effect)
# Chain of Estrogen receptor (Homo sapiens) (P03372 whole entry, looked up): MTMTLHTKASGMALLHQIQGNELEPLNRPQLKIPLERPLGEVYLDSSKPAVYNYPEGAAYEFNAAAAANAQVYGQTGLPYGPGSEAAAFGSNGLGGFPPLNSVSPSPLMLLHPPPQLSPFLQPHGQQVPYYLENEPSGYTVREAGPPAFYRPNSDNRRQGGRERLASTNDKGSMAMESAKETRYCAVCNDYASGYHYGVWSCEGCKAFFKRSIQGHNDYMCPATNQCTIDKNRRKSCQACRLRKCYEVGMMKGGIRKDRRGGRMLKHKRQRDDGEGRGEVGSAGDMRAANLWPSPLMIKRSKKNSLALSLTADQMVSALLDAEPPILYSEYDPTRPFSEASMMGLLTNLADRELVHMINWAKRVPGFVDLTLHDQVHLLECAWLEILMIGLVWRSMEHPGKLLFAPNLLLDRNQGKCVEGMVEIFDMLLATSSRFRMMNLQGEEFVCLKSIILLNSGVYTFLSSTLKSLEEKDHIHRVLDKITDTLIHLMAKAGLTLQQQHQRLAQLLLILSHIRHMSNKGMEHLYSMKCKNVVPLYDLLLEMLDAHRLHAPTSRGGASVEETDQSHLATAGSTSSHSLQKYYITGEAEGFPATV
# [28] = biological target: Estrogen receptor (Homo sapiens) (UniProt P03372); assay: qHTS assay to identify small molecule agonists of the estrogen receptor alpha (ER-alpha) signaling pathway using the BG1 cell line (AID 743079); also: nearly all actives have a fitted effect of over 20% in size; also: potency is read from the fitted curve at half-maximal effect
# [29] = qHTS assay to identify small molecule antagonists of the estrogen receptor alpha (ER-alpha) signaling pathway using the BG1 cell line - cell viability counter screen (AID 743081);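 also: compound given together with 17beta-estradiol as the ER stimulus; nearly all actives have a fitted effect of over 45% in size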; also: potency is read from the fitted curve at half-maximal effect
# [30] = biological target: Aromatase (Homo sapiens) (UniProt P11511); assay: qHTS assay to identify aromatase inhibitors (AID 743083); also: series mostly up to about 70 µM; nearly all actives have a fitted effect of over 55% in size
# Chain of Aromatase (Homo sapiens) (P11511 whole entry, looked up): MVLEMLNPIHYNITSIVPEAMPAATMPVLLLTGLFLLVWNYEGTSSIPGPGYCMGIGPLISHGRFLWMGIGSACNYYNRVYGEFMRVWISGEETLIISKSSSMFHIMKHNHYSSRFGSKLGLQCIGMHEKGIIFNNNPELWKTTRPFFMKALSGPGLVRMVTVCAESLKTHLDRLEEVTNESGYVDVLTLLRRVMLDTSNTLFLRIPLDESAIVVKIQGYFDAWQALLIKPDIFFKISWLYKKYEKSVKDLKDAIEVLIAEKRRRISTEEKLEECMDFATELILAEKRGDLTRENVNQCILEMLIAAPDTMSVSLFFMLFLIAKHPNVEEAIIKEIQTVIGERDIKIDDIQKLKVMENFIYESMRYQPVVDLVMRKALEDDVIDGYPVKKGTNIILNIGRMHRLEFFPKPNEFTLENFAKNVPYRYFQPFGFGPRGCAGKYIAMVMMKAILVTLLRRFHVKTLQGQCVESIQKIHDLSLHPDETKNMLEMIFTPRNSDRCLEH
# [31] = qHTS assay to identify aromatase inhibitors - cell viability counter screen (AID 743084)
# [32] = qHTS assay to identify small molecule that activate the aryl hydrocarbon receptor (AhR) signaling pathway - cell viability counter screen (AID 743086)
# Summary of the method: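 Cytotoxicity counter screen: CellTiter-Fluor signal (30 min, 37 C) in 4000 HepG2 cells/well carrying the DRE-luciferase reporter, following 24 h compound exposure at 37 C.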
# [33] = biological target: Peroxisome proliferator-activated receptor gamma (Homo sapiens) (UniProt P37231); assay: qHTS assay to identify small molecule agonists of the peroxisome proliferator-activated receptor gamma (PPARg) signaling pathway (AID 743094; active = well fitted activation curve with a large enough effect in the signal ratio in the repeat runs, not every such curve was filed as active; inconclusive = weak or mixed curves, or effect the other way; inactive = no such curve, though single readings can be large or run the other way; the % refers to the signal ratio)
# Chain of Peroxisome proliferator-activated receptor gamma (Homo sapiens) (P37231 whole entry, looked up): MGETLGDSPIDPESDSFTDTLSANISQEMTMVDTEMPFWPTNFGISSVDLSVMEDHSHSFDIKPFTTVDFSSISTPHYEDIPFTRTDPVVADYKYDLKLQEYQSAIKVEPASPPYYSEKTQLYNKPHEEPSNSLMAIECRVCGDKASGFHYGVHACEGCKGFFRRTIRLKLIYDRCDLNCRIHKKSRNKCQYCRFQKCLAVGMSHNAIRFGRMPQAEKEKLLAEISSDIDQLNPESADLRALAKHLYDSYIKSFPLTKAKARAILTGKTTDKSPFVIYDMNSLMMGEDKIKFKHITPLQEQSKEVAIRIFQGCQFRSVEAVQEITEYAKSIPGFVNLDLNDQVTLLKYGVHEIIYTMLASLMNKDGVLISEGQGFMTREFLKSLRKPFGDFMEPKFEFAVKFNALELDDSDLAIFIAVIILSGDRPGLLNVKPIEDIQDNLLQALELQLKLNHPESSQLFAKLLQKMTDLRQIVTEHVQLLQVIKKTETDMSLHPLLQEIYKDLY
# Summary of the method: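 Cell-based bla reporter, HEK293H background, PPARg-driven UAS. Pre-incubation 5 h, 37C, 5% CO2. Compound 17 h, 37C. Substrate 1 h RT; fluorescence.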
# [34] = biological target: Acetylcholinesterase (Homo sapiens) (UniProt P22303); assay: Acetylcholinesterase (AChE) small molecule antagonists: enzyme-based qHTS assay with human liver microsomes (AID 1347399; calls by dose curve; also: nearly all actives have a fitted effect of over 60% in size); conditions: Potency: qHTS inhibition; outcome: qHTS inhibition
# Chain of Acetylcholinesterase (Homo sapiens) (P22303 whole entry, looked up): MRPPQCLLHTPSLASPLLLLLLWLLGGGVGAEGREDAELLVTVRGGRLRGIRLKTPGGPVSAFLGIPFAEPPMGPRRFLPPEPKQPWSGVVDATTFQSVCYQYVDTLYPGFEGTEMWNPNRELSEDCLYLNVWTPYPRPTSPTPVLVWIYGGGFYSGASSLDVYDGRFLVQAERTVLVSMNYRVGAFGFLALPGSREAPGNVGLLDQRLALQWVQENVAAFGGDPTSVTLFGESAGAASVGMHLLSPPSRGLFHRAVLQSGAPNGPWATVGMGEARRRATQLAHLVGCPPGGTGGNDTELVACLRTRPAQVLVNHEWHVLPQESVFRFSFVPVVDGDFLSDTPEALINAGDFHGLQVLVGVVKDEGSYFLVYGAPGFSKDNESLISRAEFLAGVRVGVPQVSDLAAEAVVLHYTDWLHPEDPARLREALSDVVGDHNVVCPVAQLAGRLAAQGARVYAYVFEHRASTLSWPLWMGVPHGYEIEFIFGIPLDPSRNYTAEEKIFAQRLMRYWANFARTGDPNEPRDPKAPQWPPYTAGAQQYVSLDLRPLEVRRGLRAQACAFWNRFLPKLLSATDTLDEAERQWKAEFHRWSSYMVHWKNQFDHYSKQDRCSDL
# Summary of the method: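 Recombinant human AChE (50 mU/mL in the enzyme mix) and human liver microsomes (0.25 mg/mL final) were preincubated with compound and NADPH (0.25 mg/mL final) for 30 min at 37 C. Acetylthiocholine/DTNB was then added; thiocholine was read colorimetrically after 10 min at room temperature.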
# [35] = biological target: Acetylcholinesterase (Homo sapiens) (UniProt P22303); assay: Acetylcholinesterase (AChE) small molecule antagonists: fluorescence cell-based qHTS assay (AID 1347398; calls by dose curve; also: nearly all actives have a fitted effect of over 50% in size; also: potency is read from the fitted curve at half-maximal effect); conditions: Potency: AChE activity; outcome: AChE activity
# Summary of the method: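 Cellular AChE activity read as thiocholine from acetylthiocholine hydrolysis, detected by Thiolite Green fluorescence at 490/520 nm after 40 min at room temperature. Compounds were pre-incubated 30 min at 37 C on adherent SH-SY5Y cells.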
# [36] = qHTS assay for small molecule agonists of the p53 signaling pathway (AID 651631; calls by dose curve; also: nearly all actives have a fitted effect of over 15% in size)
# Summary of the method: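 Read-out is beta-lactamase FRET fluorescence measured 2 h after substrate addition at room temperature, in HCT-116 cells with a p53 response element-driven reporter exposed to compounds for 16 h at 37 °C.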
# [37] = tested on: thyroid hormone receptor (rat, GH3 cells); assay: qHTS assay to identify small molecule agonists of the thyroid receptor (TR) signaling pathway (AID 743066; calls by dose curve)
# [38] = biological target: Estrogen receptor (Homo sapiens) (UniProt P03372); assay: qHTS assay to identify small molecule antagonists of the estrogen receptor alpha (ER-alpha) signaling pathway (AID 743069; active = well fitted curve in the direction sought with a large enough effect in the signal ratio in the repeat runs, not every such curve was filed as active; inconclusive = weak or mixed curves, or effect the other way; inactive = no such curve, though single readings can be large or run the other way; the % refers to the signal ratio)
# Summary of the method: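 Antagonist mode: compounds in DMSO were co-added with 17beta-estradiol to ER-alpha-bla HEK293 cells (2% charcoal-stripped serum) and left 18 h at 37C. Reporter inhibition was measured as FRET fluorescence after 2 h LiveBLAzer substrate at room temperature.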
# [39] = qHTS assay to identify small molecule antagonists of the estrogen receptor alpha (ER-alpha) signaling pathway using the BG1 cell line (AID 743080; calls by dose curve; also: series mostly up to about 70 µM; nearly all actives have a fitted effect of over 25% in size)
# Summary of the method: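 Antagonist mode: compounds in DMSO were pinned onto BG1-Luc-4E2 cells alongside 17beta-estradiol agonist, incubated 21.5 h, and ERE-driven luciferase measured with ONE-Glo. Cytotoxicity was multiplexed using CellTiter-Fluor fluorescence.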
smiles,measurement,setting,value
C#C[C@]1(OC(=O)CCCCCC)CC[C@H]2[C@@H]3CCC4=CC(=O)CC[C@@H]4[C@H]3CC[C@@]21C,outcome,[1],inactive
same,Potency,[2],29.8 µM (active)
same,Potency,[3],inactive
same,outcome,[4],inactive
same,Potency,[5],8.41 µM (active)
same,outcome,[6],inactive
same,outcome,[7],inactive
same,outcome,[8],inactive
same,outcome,[9],inactive
same,outcome,[10],inactive
same,outcome,[11],inactive
same,outcome,[12],inactive
same,outcome,[13],inactive
same,outcome,[14],inactive
same,outcome,[15],inactive
same,outcome,[16],inactive
same,outcome,[17],inactive
same,Potency,[18],21.3 µM (active)
same,Potency,[19],2.66 µM (active)
same,Potency,[20],5.96 µM (active)
same,Potency,[21],5.96 µM (active)
same,Potency,[22],inactive
same,outcome,[23],inactive
same,Potency,[24],11.9 µM (active)
same,Potency,[25],11.9 µM (active)
same,Potency,[26],19 µM (active)
same,Potency,[27],0.338 µM [inconclusive] (active)
same,Potency,[28],0.596 µM (active)
same,Potency,[29],inactive
same,Potency,[30],inactive
same,outcome,[31],inactive
same,Potency,[32],inactive
same,outcome,[33],inactive
COc1cc(C(=O)NCc2ccc(OCCN(C)C)cc2)cc(OC)c1OC,Potency,[34],inactive
COc1ccccc1N1CCN(CCCNc2cc(=O)n(C)c(=O)n2C)CC1,Potency,[35],inactive
same,Potency,[34],inactive
CCN1/C(=C/C=C/c2sc3ccccc3[n+]2CC)Sc2ccccc21,Potency,[35],6.74 µM (active)
same,"activity change, negative = inhibition",[34],4.36% [at 23.6 µM]
Cc1[nH]c(=O)c(C#N)cc1-c1ccncc1,Potency,[35],inactive
same,Potency,[34],inactive
COc1ccc2cc(S(=O)(=O)N[C@H](CC(=O)N[C@H](Cc3ccc(CN4[C@H](C)CCC[C@@H]4C)cc3)C(=O)N(C)C(C)C)c3ccc4c(c3)OCO4)ccc2c1,Potency,[34],inactive
C1CCc2nnnn2CC1,Potency,[30],inactive
COc1cc(C[C@H](C)N)c(OC)cc1Br,Potency,[36],inactive
same,outcome,[1],inactive
same,Potency,[2],inactive
same,Potency,[3],inactive
same,outcome,[4],inactive
same,outcome,[6],inactive
same,outcome,[7],inactive
same,outcome,[8],inactive
same,outcome,[9],inactive
same,outcome,[10],inactive
same,outcome,[11],inactive
same,outcome,[12],inactive
same,outcome,[13],inactive
same,outcome,[14],inactive
same,outcome,[15],inactive
same,outcome,[16],inactive
same,outcome,[17],inactive
same,Potency,[18],inactive
same,Potency,[19],70.4 µM (active)
same,Potency,[20],62.7 µM (active)
same,Potency,[21],70.4 µM (active)
same,Potency,[22],inactive
same,Potency,[24],70.4 µM (active)
same,Potency,[25],31.4 µM (active)
same,outcome,[37],inactive
same,outcome,[38],inactive
same,Potency,[26],inactive
same,Potency,[27],inactive
same,Potency,[28],inactive
same,outcome,[39],inactive
same,Potency,[29],15.8 µM (active)
same,Potency,[30],inactive
same,outcome,[31],inactive
same,Potency,[32],inactive
Nc1ncnc2c1ncn2CCOCP(=O)(O)O,Potency,[36],inactive
same,Potency,[30],inactive
